Test results as given in PubChem BioAssay (NCATS).
Results filed as inconclusive are left out. A call without a number means that no potency is given here. A number with no mark means an inactive call. Active and inactive are the calls of the source. The call rests on the fitted dose curve; in most records, active means well fitted cell-killing curve with a large enough effect; inconclusive means small, poorly fitted or top-dose-only effect, or effect the other way; inactive means no such curve, though single readings can be large or run the other way.

Assays:
[1] = Viability qHTS for spleen associated tyrosine kinase inhibitor (SYKi) naive MV4-11 cells (AID 1963823); further: nearly all actives have a fitted effect of over 40% in size
Summary of the method: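 Compounds were dispensed acoustically onto plates, MV4-11 cells (SYKi-naive) added at 500 per well, and plates incubated 72 hr at 37 C. CellTiter-Glo was added and luminescence measured after 10 min.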

[2] = Viability qHTS for spleen associated tyrosine kinase inhibitor (SYKi) drug resistant MV4-11 cells (AID 1963824); further: nearly all actives have a fitted effect of over 35% in size
Summary of the method: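 SYK-inhibitor-resistant MV4-11 AML cells were seeded at 500 per well onto compound and cultured 72 hours (37 °C, 5% CO2). CellTiter-Glo was then added, and after 10 min at room temperature, luminescence gave viability.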
Potency means the concentration at half of the fitted maximal effect.

SMILES | Potency [1] | Potency [2] | viability (% of control) [1] | viability, % of control [2]
CS(=O)(=O)c1ccccc1N1CCN(c2nc3c(c(=O)[nH]2)CSCC3)CC1 | inactive | inactive |  | 
CNC(=O)c1ccccc1Nc1nc(Nc2ccc3c(c2OC)CCCC(N2CCN(CCO)CC2)C3)ncc1Cl (stereo unspecified) | 0.366 µM (active) | 0.731 µM (active) |  | 
CC1=C(C)C(=O)C(CCCCC#CCCCC#CCO)=C(C)C1=O | 11.9 µM (active) | 13.3 µM (active) |  | 
CC1=C(CCC(C)O[C@@H]2O[C@H](CO)[C@@H](O)[C@H](O)[C@H]2O)C(C)(C)CC(O)C1 (stereo partly specified) | inactive | inactive |  | 
C/C(=C/CO)CC[C@@H]1[C@@]2(C)CCC[C@](C)(C(=O)O)C2CC[C@@]1(C)O (stereo partly specified) | inactive | inactive |  | 
CCCCc1nc(Cl)c(CO)n1Cc1ccc(-c2ccccc2-c2nnn[nH]2)cc1 | inactive | inactive |  | 
CC(C)(C)c1cc(Br)cc([C@H](CC(=O)O)NC(=O)CNC(=O)c2cc(O)cc(NC3=NCC(O)CN3)c2)c1 (stereo partly specified) | inactive | inactive |  | 
COc1cc(C2OCC3(O)C(c4ccc(O[C@@H]5O[C@H](CO)[C@@H](O)[C@H](O)[C@H]5O)c(OC)c4)OCC23O)ccc1O (stereo partly specified) | inactive | inactive |  | 
c1cc(NCCc2c[nH]c3ccccc23)cc(Nc2ccncc2)c1 | 0.58 µM (active) | 0.651 µM (active) |  | 
O=C(OC[C@@]1(O)CO[C@@H](O[C@H]2[C@H](Oc3ccc(O)cc3)O[C@H](CO)[C@@H](O)[C@@H]2O)[C@@H]1O)c1ccc(O)cc1 | inactive | inactive |  | 
C=CCc1ccc(O[C@@H]2O[C@H](CO)[C@@H](O)[C@H](O)[C@H]2O)c(OC)c1 | inactive | inactive |  | 
COc1cc(C(=O)NC2CCN(C)CC2)ccc1Nc1ncc2c(n1)N(C1CCCC1)CC(F)(F)C(=O)N2C | 0.0231 µM (active) | 0.0103 µM (active) |  | 
CC(=O)O[C@H]1[C@H](O[C@H]2[C@@H]3C=CO[C@@H](O[C@@H]4O[C@H](CO)[C@@H](O)[C@H](O)[C@H]4O)[C@@H]3[C@@]3(CO)O[C@@H]23)O[C@@H](C)[C@H](OC(=O)/C=C/c2ccccc2)[C@H]1OC(=O)/C=C/c1ccccc1 |  |  | 88.5% [at 9.25 µM] | 83.3% [at 9.25 µM]
C[C@@H]1C(=O)O[C@H]2C[C@]34[C@H]5C[C@@H](C(C)(C)C)[C@]36[C@@H](OC(=O)[C@H]6O)O[C@]4(C(=O)O5)[C@]21O | inactive | inactive |  | 
CC1CC(=O)[C@]2(O)C(C(=O)OCCc3ccc(O)cc3)=CO[C@@H](O[C@@H]3O[C@H](CO)[C@@H](O)[C@H](O)[C@H]3O)[C@H]12 (stereo partly specified) | inactive | inactive |  | 
CC(O)(CC(=O)O)CC(=O)OCc1ccc(O[C@@H]2O[C@H](CO)[C@@H](O)[C@H](O)[C@H]2O)cc1 (stereo partly specified) | inactive | inactive |  | 
CC1(C)CC[C@]2(C(=O)O[C@@H]3O[C@H](CO[C@@H]4O[C@H](CO)[C@@H](O)[C@H](O)[C@H]4O)[C@@H](O)[C@H](O[C@@H]4O[C@H](CO)[C@@H](O)[C@H](O)[C@H]4O)[C@H]3O)[C@H](O)C[C@]3(C)C(=CCC4[C@@]5(C)CC[C@H](O[C@@H]6OC[C@@H](O)[C@H](O)[C@H]6O)[C@@](C)(C(=O)O)C5CC[C@]43C)[C@@H]2C1 (stereo partly specified) |  |  | 67.4% [at 9.25 µM] | 65.4% [at 9.25 µM]
C=C(C)C1CCC2(C(=O)OC3OC(COC4OC(CO)C(O)C(O)C4O)C(OC4OC(C)C(O)C(O)C4O)C(O)C3O)CCC3(C(=O)O)C(CCC4C5(C)CCC(=O)C(C)(C)C5CCC43C)C12 (stereo unspecified) |  |  | 84.8% [at 9.25 µM] | 91.7% [at 9.25 µM]
OC[C@H]1O[C@@H](OCCc2ccc(O)cc2)[C@H](O)[C@@H](O)[C@@H]1O | inactive | inactive |  | 
CC(C)(C(=O)NCC(F)(F)C(F)(F)F)C(=O)NC1C(=O)Nc2ccccc2-c2ccccc21 (stereo unspecified) | 14.6 µM (active) | 13 µM (active) |  | 
CCC1CC2C(C)=CC3CCCCC3C2(C)C2(OC(=O)C(C)(O)OC2=O)O1 (stereo unspecified) | 12.8 µM (active) | 10.1 µM (active) |  | 
CC1(C)CC[C@]2(C(=O)O[C@@H]3O[C@H](CO)[C@@H](O)[C@H](O)[C@H]3O)CC[C@]3(C)C(=CCC4[C@@]5(C)C[C@@H](O)[C@H](O)C(C)(C)C5[C@H](O)C[C@]43C)[C@@H]2[C@@H]1O (stereo partly specified) | inactive | inactive |  | 
C/C=C/C=C/[C@@H]1O[C@](O)([C@H](CC)C(=O)NC/C=C/C=C(\C)[C@@H](OC)[C@@H](C)[C@@H]2O[C@H](/C=C/C=C/C=C(\C)C(=O)c3c(O)ccn(C)c3=O)[C@H](O)[C@@H]2O)[C@H](O)[C@H](O)C1(C)C |  |  | 84.2% [at 9.25 µM] | 85.3% [at 9.25 µM]
